Of roughly 8,800 targets only a part is listed; those with a hit were picked by preference. About 0.5% of all pairs of compound and target were hits. Values without a mark were called inactive.
What was measured:
Experiment in all cases: log2 fold change, soluble protein after heating vs DMSO (PISA); higher = thermal stabilisation; K562 lysate, 10 uM; active = over 0.2 and 3.5 SD of the protein, either way, in both replicates (recomputed)
[1] = compound: O=C(CCCCCCC(=O)Nc1ccccc1)NO [vorinostat]
How it was run: (§1)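 Soluble protein was defined as the supernatant remaining after 21,000xg for 90 min, following pooling of heated aliquots and adjustment to 0.5% NP-40 at 4°C. Before that, crude K562 extract at 1 mg/mL protein in PBS pH 7.4 with 1 mM MgCl2 was treated with 10 μM compound for 30 min and heated for 3 min across 48°C-58°C. Quantification used TMTpro 16plex LC-MS/MS with channel sums equalised, and values are log-two fold changes in thermal stability relative to solvent controls from duplicates.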

[2] = compound: O=C(O)c1ccc2c(c1)nc(Nc1cccc(Cl)c1)c1ccncc12 [silmitasertib]
How it was run: as §1

[3] = compound: c1cn2cc(-c3ccc4cn[nH]c4c3)nc(Nc3ccc(N4CCOCC4)cc3)c2n1 [entospletinib]
How it was run: as §1

[4] = compound: O=C1NC(=O)C(c2cnc3ccccn23)=C1c1cn2c3c(cc(F)cc13)CN(C(=O)N1CCCCC1)CC2
How it was run: as §1

[5] = compound: NCC(=O)Nc1ccc(-n2nc(C(F)(F)F)cc2-c2ccc3c(ccc4ccccc43)c2)cc1
How it was run: as §1

UniProt P47900, sequence (P47900 whole entry, looked up): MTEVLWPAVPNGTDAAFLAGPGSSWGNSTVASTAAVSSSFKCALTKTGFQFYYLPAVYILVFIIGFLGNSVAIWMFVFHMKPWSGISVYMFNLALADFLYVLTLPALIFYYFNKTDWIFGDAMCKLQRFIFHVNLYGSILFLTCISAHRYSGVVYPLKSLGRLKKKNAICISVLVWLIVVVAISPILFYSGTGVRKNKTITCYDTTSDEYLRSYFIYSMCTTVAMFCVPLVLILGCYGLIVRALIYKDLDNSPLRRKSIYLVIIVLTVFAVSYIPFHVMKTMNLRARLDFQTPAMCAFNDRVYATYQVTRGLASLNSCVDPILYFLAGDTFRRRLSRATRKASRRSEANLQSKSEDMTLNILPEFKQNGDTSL
UniProt P00156, sequence (P00156 whole entry, looked up): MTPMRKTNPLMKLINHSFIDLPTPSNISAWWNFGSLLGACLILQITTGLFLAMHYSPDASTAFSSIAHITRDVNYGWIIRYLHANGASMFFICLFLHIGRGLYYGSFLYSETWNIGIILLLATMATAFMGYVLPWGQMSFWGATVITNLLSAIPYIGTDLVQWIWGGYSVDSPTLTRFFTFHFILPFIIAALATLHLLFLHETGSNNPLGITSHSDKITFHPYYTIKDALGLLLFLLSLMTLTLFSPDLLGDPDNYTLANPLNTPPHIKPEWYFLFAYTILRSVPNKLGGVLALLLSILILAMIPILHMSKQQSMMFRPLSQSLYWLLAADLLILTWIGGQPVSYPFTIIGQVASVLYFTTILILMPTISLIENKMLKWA
UniProt O76041, sequence (O76041 whole entry, looked up): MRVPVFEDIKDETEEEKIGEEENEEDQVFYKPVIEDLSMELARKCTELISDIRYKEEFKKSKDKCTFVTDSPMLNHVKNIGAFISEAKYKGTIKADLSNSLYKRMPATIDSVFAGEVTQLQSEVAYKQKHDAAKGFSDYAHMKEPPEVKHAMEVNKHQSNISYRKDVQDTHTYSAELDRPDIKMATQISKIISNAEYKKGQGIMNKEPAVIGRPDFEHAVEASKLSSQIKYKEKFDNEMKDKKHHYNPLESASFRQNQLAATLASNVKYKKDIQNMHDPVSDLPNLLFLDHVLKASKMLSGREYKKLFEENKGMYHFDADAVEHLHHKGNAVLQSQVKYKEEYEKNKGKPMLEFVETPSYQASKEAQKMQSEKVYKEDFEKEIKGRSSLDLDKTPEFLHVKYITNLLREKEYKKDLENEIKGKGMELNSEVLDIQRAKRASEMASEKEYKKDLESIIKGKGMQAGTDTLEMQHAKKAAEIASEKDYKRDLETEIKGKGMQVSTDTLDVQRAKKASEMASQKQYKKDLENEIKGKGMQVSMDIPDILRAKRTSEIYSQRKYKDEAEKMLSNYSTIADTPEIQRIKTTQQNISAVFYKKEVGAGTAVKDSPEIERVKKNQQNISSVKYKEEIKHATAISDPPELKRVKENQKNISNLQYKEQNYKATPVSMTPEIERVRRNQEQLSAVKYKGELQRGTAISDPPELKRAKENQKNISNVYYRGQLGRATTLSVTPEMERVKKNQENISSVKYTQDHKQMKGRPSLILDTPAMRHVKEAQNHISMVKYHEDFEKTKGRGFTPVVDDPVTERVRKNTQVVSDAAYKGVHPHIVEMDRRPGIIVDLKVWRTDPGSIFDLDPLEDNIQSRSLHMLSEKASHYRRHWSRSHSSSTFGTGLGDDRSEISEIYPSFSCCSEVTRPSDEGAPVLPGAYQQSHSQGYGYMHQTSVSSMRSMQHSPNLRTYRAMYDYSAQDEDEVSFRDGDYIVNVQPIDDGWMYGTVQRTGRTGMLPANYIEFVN
UniProt Q9BZ23, sequence (Q9BZ23 whole entry, looked up): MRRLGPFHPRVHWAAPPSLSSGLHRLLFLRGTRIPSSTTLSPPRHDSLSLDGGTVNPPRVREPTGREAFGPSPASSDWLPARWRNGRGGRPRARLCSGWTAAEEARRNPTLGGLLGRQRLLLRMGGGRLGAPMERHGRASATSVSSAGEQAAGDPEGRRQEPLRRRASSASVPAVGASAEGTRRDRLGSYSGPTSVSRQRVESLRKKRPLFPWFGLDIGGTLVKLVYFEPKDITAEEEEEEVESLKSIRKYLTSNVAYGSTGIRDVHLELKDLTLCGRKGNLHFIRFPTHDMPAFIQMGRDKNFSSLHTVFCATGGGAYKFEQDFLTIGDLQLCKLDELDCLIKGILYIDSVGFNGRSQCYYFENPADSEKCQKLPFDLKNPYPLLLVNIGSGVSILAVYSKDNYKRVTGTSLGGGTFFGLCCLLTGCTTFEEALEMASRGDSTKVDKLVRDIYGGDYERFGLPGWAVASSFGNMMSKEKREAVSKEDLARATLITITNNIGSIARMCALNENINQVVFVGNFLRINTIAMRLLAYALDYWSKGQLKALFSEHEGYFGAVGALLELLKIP
UniProt Q9BWT3, sequence (Q9BWT3 whole entry, looked up): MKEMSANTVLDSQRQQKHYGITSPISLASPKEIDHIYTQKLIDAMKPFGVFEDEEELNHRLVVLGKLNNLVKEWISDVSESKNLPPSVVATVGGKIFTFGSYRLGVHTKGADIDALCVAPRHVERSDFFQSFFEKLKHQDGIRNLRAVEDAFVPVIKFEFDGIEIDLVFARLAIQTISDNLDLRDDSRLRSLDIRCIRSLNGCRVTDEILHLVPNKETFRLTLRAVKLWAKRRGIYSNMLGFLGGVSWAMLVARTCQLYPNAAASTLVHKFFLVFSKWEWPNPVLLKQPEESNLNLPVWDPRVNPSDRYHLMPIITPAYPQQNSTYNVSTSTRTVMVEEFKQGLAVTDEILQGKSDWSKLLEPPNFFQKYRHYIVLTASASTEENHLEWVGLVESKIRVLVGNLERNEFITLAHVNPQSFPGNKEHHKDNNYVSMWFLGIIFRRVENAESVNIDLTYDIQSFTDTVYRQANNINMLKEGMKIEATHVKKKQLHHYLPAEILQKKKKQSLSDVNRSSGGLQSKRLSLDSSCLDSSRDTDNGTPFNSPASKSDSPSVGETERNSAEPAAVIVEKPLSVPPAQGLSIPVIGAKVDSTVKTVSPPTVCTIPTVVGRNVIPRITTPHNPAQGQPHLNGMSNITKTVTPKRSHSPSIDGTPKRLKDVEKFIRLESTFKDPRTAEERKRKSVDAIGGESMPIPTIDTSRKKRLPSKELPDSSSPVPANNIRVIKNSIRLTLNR
UniProt P24468, sequence (P24468 whole entry, looked up): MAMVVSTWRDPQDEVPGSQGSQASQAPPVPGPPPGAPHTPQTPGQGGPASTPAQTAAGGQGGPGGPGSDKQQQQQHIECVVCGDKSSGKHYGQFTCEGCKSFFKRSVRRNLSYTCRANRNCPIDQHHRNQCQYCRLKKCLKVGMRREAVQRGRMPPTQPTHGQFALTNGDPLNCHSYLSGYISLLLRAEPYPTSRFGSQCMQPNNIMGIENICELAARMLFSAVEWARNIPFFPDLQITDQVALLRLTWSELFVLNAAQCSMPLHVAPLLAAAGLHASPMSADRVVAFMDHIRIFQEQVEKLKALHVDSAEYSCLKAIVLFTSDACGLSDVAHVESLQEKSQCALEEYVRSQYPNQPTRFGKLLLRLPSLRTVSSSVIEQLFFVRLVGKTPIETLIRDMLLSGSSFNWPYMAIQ
UniProt Q13153, sequence (Q13153 whole entry, looked up): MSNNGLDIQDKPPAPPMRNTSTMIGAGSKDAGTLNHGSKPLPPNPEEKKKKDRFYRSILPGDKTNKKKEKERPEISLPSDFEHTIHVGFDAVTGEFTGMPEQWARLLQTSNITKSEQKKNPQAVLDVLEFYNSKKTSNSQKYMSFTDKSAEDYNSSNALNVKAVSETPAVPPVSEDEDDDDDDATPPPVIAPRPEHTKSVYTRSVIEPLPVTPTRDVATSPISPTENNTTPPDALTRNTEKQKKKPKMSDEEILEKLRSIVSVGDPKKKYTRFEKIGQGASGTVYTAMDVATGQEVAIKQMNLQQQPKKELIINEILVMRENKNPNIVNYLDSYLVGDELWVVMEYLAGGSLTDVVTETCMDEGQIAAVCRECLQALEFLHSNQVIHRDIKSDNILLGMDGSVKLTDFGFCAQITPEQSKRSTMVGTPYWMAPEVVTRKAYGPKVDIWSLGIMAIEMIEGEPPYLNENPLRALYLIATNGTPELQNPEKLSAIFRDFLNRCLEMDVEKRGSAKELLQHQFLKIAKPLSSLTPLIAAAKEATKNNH
UniProt Q147X3, sequence (Q147X3 whole entry, looked up): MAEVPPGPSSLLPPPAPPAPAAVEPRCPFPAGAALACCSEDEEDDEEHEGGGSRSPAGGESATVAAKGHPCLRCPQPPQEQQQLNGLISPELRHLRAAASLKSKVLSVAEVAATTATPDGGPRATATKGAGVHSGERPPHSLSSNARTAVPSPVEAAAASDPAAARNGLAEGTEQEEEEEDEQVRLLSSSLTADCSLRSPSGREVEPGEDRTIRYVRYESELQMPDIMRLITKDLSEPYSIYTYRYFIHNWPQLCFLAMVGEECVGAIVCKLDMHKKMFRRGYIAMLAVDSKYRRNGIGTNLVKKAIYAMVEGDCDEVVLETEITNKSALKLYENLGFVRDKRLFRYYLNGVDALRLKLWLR
UniProt Q15233, sequence (Q15233 whole entry, looked up): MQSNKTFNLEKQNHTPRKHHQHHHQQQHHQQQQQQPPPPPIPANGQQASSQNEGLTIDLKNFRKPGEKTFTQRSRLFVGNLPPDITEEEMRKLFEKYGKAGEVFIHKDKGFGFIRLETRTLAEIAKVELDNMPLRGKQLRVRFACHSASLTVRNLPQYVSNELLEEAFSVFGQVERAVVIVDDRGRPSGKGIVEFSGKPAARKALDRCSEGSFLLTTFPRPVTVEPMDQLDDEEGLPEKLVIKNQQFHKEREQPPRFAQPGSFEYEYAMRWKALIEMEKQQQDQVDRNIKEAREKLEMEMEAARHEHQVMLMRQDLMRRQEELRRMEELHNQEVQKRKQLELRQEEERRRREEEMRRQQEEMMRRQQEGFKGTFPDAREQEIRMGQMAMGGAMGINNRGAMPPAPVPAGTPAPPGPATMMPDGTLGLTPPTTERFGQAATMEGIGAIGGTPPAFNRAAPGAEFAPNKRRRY

Target | log2 fold change [1] | log2 fold change [2] | log2 fold change [3] | log2 fold change [4] | log2 fold change [5]
P2RY1 (UniProt P47900) | 0.04 | 0.13 | -0.064 |  | 
NUB1 isoform 2 (UniProt Q9Y5A7) |  |  |  | -0.068 | 
PAPOLG (UniProt Q9BWT3) | -0.369 (active) | 0.209 | -0.013 | 0.066 | -0.037
OSBP (UniProt P22059) | 0.108 | -0.121 | -0.1 | -0.015 | 0.041
MYLK (UniProt Q15746) |  |  | -0.096 | -0.294 | -0.312
NCAPH2 (UniProt Q6IBW4) | -0.277 (active) | 0 | -0.008 | 0.037 | 0.052
PARD3B (UniProt Q8TEW8) | -0.585 (active) | -0.209 |  |  | 
NPLOC4 (UniProt I3L3I1) |  |  | -0.146 | 0.253 | 
PAK1 (UniProt Q13153) | 0.13 | -0.046 | 0.051 | -0.001 | 0.008
PANK2 (UniProt Q9BZ23) |  |  | -0.023 | -0.012 | 0
PAN2 isoform 2 (UniProt Q504Q3) | -0.097 | 0.038 | 0.038 | -0.056 | 0.11
NAA30 (UniProt Q147X3) | -0.235 (active) | 0.047 | -0.003 | 0.009 | -0.019
NFAT5 isoform 4 (UniProt O94916) |  |  |  | -0.062 | 
NCAPG (UniProt Q9BPX3) | -0.283 (active) | 0.029 | -0.002 | -0.003 | -0.001
NAA16 (UniProt Q6N069) |  |  | -0.018 |  | 0.43
NR2F2 (UniProt P24468) | -0.389 (active) | 0.176 |  | 0.017 | 
NFATC4 isoform 2 (UniProt Q14934) |  |  | 0.019 | 0.076 | 0.207
MT-CYB (UniProt P00156) | 0.158 | 0.031 | 0.174 | 0.118 | -0.064
NONO (UniProt Q15233) | -0.355 (active) | 0.027 | 0 | -0.007 | 0.013
NCK1 (UniProt P16333) | -0.281 (active) | 0.01 | 0.019 | -0.014 | 0.048
NEBL (UniProt O76041) | 0.207 | 0.052 | -0.018 | -0.026 | 0.056
NUDT5 (UniProt C9JYY9) | -0.041 | 0.129 | 0.01 |  | 

Source: the supplement of paper PMC10849652
